We go through seven compounds from the supplement of paper PMC11732987, “Enantioselective OTUD7B fragment discovery through chemoproteomics screening and high-throughput optimisation” (Communications Chemistry, 2025).

Holding throughout (test): log2 ratio of Biotin-Ahx-Ub-VS probe labelling (fragment/DMSO); higher = less target engagement (more negative = stronger competition), active = hit call of the paper (q ≤ 0.05, log2 ratio ≤ -1)
Holding throughout (conditions): compound concentration: 200 uM; treatment time: 3 h

Assay [1] addresses T1, OTUD6B (UniProt Q8N6M0).
T1 sequence (whole entry): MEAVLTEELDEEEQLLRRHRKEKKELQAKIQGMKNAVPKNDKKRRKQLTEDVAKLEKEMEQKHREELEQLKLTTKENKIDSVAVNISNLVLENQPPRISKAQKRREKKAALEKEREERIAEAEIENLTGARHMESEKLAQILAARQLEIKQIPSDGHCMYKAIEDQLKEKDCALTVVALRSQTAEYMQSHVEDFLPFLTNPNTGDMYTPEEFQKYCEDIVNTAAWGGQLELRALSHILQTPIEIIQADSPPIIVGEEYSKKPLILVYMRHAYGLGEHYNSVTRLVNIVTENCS
The procedure, abridged:
(§1)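 Labelling with Biotin-Ahx-Ub-VS (0.5 µM final, 1 h) followed a 3 h triplicate treatment of HEK293T lysate (495 µg per sample, Tris/CHAPS/IGEPAL buffer with protease inhibitors) with fragment at 200 µM or vehicle. Labelled DUBs were NeutrAvidin-enriched, digested with LysC and trypsin, and run by diaPASEF LC-MS/MS. The values, average log2 fragment/vehicle ratios by unpaired t-test, come from global-median-normalised Spectronaut label-free quantities. Proteins with ≥2 unique peptides were used.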

Assay [2] deals with T2, OTUD7B (UniProt Q6GQQ9).
T2 sequence (whole entry): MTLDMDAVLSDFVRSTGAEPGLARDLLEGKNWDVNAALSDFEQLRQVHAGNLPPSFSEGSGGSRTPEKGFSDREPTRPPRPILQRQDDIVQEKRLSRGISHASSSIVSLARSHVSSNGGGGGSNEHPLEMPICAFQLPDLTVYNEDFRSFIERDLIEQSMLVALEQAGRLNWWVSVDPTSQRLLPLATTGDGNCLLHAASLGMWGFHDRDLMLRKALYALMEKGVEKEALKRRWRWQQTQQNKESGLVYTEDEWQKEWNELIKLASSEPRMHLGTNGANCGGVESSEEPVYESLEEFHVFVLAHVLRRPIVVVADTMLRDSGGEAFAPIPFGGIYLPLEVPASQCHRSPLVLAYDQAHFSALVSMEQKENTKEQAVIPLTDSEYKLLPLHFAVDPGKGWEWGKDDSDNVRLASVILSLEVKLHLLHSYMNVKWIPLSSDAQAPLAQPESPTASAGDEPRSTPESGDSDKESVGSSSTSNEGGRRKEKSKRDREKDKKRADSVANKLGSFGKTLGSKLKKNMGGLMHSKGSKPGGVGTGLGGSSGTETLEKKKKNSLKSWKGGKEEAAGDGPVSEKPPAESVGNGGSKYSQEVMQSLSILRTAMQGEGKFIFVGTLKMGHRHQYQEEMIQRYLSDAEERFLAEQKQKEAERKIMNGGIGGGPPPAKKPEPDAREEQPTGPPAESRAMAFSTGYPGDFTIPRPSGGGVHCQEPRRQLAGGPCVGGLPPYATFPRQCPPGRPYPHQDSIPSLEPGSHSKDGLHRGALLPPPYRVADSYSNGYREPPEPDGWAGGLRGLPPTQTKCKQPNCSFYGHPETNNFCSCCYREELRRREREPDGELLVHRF
Put shortly:
as §1

Assay [3] deals with PRPF8 (UniProt Q6P2Q9). The procedure, abridged:
as §1

Assay [4] addresses T3, PSMD7 (UniProt P51665).
T3 sequence (whole entry): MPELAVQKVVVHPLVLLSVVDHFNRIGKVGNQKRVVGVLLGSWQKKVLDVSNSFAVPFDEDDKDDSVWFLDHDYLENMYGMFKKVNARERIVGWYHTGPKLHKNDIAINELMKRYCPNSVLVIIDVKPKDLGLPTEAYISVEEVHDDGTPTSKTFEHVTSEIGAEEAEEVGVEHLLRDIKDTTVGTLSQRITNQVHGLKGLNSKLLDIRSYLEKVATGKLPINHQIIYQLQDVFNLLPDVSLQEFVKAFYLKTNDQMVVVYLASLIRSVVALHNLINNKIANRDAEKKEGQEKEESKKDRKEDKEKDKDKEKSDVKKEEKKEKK
The procedure, abridged: as §1

In assay [5] the target is UCHL1 (UniProt P09936). The procedure, abridged: as §1
Sequence of UCHL1 (P09936 whole entry, looked up): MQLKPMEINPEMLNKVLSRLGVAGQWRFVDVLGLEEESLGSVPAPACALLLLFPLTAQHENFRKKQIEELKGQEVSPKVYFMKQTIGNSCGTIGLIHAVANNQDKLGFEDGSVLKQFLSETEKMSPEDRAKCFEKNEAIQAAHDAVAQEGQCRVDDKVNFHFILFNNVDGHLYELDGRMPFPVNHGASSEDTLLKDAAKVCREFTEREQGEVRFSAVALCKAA
For assay [6], the target named is T4, UCHL3 (UniProt P15374).
T4 sequence (whole entry): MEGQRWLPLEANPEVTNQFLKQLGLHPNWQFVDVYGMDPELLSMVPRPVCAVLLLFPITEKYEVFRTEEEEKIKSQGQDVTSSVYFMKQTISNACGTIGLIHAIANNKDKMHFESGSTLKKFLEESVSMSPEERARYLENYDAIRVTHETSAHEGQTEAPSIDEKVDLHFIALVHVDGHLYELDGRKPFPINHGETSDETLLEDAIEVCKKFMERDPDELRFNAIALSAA
The procedure, abridged: as §1

The target of assay [7] is T5, UCHL5 (UniProt Q9Y5K5).
T5 sequence (whole entry): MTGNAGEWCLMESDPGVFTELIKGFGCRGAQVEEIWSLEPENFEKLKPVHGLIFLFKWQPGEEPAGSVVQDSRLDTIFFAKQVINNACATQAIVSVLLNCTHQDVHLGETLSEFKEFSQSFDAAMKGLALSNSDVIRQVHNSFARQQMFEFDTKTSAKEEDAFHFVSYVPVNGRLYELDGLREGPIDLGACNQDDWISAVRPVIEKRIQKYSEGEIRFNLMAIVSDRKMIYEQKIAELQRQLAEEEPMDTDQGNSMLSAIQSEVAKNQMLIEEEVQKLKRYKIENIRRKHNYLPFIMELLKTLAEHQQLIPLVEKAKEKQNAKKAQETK
The procedure, abridged: as §1

The target of assay [8] is USP10 (UniProt Q14694). Put shortly: as §1
Sequence of USP10 (Q14694 whole entry): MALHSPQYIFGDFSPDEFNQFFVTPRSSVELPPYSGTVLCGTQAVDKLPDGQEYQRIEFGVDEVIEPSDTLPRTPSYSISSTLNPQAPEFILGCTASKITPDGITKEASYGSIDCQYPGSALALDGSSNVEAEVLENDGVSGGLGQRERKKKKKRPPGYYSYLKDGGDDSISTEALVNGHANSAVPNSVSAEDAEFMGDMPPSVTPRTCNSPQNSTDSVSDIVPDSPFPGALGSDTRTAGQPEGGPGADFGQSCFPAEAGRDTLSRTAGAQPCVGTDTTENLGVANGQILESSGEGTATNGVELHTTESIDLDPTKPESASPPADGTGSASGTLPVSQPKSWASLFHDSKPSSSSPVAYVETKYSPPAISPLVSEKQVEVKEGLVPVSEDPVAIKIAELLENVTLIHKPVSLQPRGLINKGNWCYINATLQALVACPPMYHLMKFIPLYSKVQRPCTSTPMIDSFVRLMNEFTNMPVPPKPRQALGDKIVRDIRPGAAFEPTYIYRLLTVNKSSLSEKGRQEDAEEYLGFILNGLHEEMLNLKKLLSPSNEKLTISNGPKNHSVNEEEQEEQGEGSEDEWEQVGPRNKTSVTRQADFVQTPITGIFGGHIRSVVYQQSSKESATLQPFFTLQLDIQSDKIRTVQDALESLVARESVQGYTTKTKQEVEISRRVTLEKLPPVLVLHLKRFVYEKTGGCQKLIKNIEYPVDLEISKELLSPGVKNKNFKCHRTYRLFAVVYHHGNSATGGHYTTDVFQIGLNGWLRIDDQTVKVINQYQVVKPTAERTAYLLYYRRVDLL
The target in assay [9] is T6, USP15 (UniProt Q9Y4E8).
T6 sequence (whole entry): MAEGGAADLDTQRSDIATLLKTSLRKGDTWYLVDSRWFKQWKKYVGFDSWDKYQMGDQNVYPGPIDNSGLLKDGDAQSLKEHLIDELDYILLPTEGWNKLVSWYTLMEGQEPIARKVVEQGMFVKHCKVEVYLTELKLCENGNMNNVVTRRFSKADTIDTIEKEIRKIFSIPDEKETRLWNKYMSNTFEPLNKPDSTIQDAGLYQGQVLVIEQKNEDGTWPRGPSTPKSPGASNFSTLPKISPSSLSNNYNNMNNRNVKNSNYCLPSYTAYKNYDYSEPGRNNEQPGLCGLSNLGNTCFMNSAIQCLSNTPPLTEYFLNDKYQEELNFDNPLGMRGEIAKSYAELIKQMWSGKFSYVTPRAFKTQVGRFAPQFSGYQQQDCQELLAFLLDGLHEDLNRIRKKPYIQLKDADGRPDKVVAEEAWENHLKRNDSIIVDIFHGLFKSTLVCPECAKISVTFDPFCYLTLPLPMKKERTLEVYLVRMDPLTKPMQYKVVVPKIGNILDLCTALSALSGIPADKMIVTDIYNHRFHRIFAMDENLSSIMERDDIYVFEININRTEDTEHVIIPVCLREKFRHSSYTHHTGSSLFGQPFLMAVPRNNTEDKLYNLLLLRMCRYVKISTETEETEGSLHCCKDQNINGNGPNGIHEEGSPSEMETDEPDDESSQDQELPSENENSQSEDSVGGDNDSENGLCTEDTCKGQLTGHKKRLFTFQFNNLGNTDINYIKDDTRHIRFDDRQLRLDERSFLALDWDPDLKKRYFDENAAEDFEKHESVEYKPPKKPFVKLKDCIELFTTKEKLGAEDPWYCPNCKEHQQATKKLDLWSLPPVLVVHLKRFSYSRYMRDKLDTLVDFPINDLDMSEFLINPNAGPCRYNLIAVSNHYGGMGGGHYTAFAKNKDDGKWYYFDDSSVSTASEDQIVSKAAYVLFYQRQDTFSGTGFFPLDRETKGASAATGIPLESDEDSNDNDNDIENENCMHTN
Put shortly: as §1

In assay [10] the target is USP16 (UniProt Q9Y5T5). Put shortly:
as §1

Values without a mark were called inactive.

Sequence of USP16 (Q9Y5T5 whole entry, looked up): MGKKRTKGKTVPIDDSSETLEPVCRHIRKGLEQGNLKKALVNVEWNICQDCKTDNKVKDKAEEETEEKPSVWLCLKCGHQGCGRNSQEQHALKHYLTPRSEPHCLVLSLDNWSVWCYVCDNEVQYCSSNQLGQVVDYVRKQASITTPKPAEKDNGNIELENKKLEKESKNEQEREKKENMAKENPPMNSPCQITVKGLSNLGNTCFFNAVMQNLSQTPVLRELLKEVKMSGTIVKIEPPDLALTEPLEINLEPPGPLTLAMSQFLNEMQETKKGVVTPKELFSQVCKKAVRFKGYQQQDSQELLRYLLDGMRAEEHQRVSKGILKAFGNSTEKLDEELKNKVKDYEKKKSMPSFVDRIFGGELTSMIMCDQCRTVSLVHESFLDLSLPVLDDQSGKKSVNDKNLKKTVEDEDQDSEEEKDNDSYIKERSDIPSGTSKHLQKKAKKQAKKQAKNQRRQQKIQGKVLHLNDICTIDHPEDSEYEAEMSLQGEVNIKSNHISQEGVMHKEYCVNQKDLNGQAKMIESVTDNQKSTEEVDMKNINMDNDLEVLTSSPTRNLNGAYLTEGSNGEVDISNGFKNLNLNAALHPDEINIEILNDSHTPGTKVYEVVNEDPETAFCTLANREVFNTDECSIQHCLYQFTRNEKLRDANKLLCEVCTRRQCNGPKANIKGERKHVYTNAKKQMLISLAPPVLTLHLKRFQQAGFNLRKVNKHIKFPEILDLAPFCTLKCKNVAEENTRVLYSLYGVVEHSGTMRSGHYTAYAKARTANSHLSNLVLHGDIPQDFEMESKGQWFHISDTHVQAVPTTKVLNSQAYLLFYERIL

With `CCc1c[nH]c(CNC(=O)CCl)n1.Cl`, the “log2 ratio of Biotin-Ahx-Ub-VS probe labelling” value (“log2 ratio” for short) was -0.246 in [1]; -0.369 in assay [2]; 0.073 in [3]; -0.469 in assay [4]; -1.33 (active) in assay [5]; 0.0893 in [6]. Besides, the “log2 ratio” value is -0.335 in assay [7], -0.218 in [8], -0.538 in [9] and -0.0099 in assay [10].
Turning to `O=C(CCl)N1CCC(O)(Cc2ccc(F)cc2)C1` (stereo not given), the “log2 ratio” value in assay [1] was 0.0617; in [2], -0.082; in [3] it was -0.0432; in assay [4] it was -0.209; in assay [5] it was -1.12 (active); in assay [6], 0.0281. The “log2 ratio” value in [7] was 0.116; in [8], -0.309; in assay [9] it was -0.149; in assay [10], 0.246.
Regarding `Cc1ccc2nnc(CNC(=O)CCl)n2c1`, the “log2 ratio” value in assay [1] was 0.146; in [2], -0.395; in assay [3], 0.153; in [4], 0.238; in [5], -1 (active); in assay [6] it was 0.34. Moreover, the “log2 ratio” value in assay [7] is -0.0479; in [8] it was -0.0942; in [9], -0.0934; in assay [10], -0.0611.
As to `Cc1nc(CNC(=O)CCl)c2ccccn12.Cl`, the “log2 ratio” value in [1] was -0.000255; in [2], -0.458; in assay [3] it was -0.14; in assay [4], -0.132; in [5] it was -1.12 (active); in [6], -0.319. The “log2 ratio” value in assay [7] is -0.224; in [8] it was -0.121; in [9], -0.398; in assay [10] it was -0.0983.
Consider `Cl.O=C(CCl)N1CCc2ncncc2C1`, for which the “log2 ratio” value is -0.0834 in assay [1]; -0.487 in assay [2]; 0.0782 in assay [3]; -0.0569 in assay [4]; -0.583 in assay [5]; 0.176 in assay [6]. The “log2 ratio” value is -0.176 in assay [7], -0.322 in [8], -0.514 in assay [9] and -0.106 in assay [10].
In the case of `Cc1nc(CC2CCN(C(=O)CCl)CC2)no1`, the “log2 ratio” value in assay [1] was -0.781; in [2] it was -0.652; in assay [3], -0.314; in [4] it was 0.0562; in assay [5] it was -1.96 (active); in assay [6] it was -0.269. The “log2 ratio” value is -0.792 in assay [7], -0.321 in [8], -0.77 in assay [9] and 0.0849 in assay [10].
Regarding `Cl.Cn1c(CNC(=O)CCl)nc2cccnc21`, the “log2 ratio” value in assay [1] was -0.213; in assay [2] it was -0.356; in [3], -0.144; in assay [4] it was -0.0899; in [5], -1.17 (active); in assay [6], 0.177. Moreover, the “log2 ratio” value in [7] was -0.302; in assay [8], -0.0558; in assay [9] it was -0.177; in assay [10] it was -0.246.
